Assay results: PubChem BioAssay (EPA / NIEHS)
Several values for one entry are separate records, joined by “and”; a condition that tells them apart may be missing. Identical values can stand only once. Activity calls are given as the source filed them. The calls were made as follows: active = hit-call score of the fitted dose curve at least 0.9, where 1 is the maximum; inactive = score below 0.9.

Assay: CCTE_Harrill_HTTr_Apoptosis_MCF7: CCTE's 6-hour Apoptosis Assessment for the High-Throughput Transcriptomics (HTTr) Platform, in MCF-7 cells cultured in DMEM + 10% fetal bovine serum, Harrill Lab (AID 2284011)
From the text: This is a cell-based assay that evaluates apoptosis using high content imaging to evaluate activation of caspase-3/7 using the CellEvent Caspase 3/7 Green detection reagent in 384-well format.One of seven assay components measured from the CCTE_Harrill_HTTr_Apoptosis assay. This was part of a full screening experiment. This is a cell-based assay that evaluates apoptosis in MCF-7 cells cultured in DMEM + 10% fetal bovine serum. High content imaging is used to evaluate activation of caspase-3/7 using the CellEvent Caspase 3/7 Green detection reagent. Measurements are taken at 6 hours after chemical dosing in 384-well format.The assay component endpoint CCTE_Harrill_HTTr_Apoptosis_MCF7 was analyzed with bidirectional fitting relation to DMSO as the negative control and baseline of activity. Using a type of viability reporter, gain-of-signal activity can be used to evaluate activation of caspase-3/7 using the CellEvent Caspase 3/7 Green detection reagent to understand changes in apoptosis. To generalize the intended target to other relatable targets, this assay endpoint is annotated to cell cycle, where the subfamily is apoptosis.
Chemicals were tested in MCF7 cells in an eight point dilution series with a six hour exposure duration.

Structure (SMILES)	outcome	AC50
Cc1ccc(O)c(-n2nc3ccccc3n2)c1	inactive	–
CSc1ccc(O)cc1C	inactive	–
CN(N=O)C(=O)N[C@@H]1[C@@H](O)[C@H](O)[C@@H](CO)O[C@@H]1O	inactive	–
CC(=O)CCC(C)C	inactive	–
O=C(c1ccccc1)c1ccc(O)cc1O	inactive	–
CC1CCCCC1	inactive	–
Cc1cc(=O)[nH]c(C(C)C)n1	inactive	–
Cc1cccc(C)n1	inactive	–
Cc1cnccn1	inactive	–
CSc1ccc(Cl)cc1	inactive	–
O=S(=O)(O)c1ccc(Cl)cc1	inactive	–
CN(C)C(C)(C)CO	inactive	–
CCCCCCCCn1sc(Cl)c(Cl)c1=O	inactive	–
CCN=c1cc2oc3cc(NCC)c(C)cc3c(-c3ccccc3C(=O)OCC)c-2cc1C	–	96.9 nM (active) and 51.2 nM (active)
CCN=C1C=CC(=C(c2ccc(N(CC)CC)cc2)c2ccc(N(CC)CC)cc2)c2ccccc21	inactive	–
CCCCCCCCCCCCC[N+](C)(C)Cc1ccccc1	inactive	–
CC(C)(C)c1cc(CCC(=O)OCC(COC(=O)CCc2cc(C(C)(C)C)c(O)c(C(C)(C)C)c2)(COC(=O)CCc2cc(C(C)(C)C)c(O)c(C(C)(C)C)c2)COC(=O)CCc2cc(C(C)(C)C)c(O)c(C(C)(C)C)c2)cc(C(C)(C)C)c1O	inactive	–
CCCCCCCCCCCCCCCCC	inactive	–
CCCCCCCC/C=C\CCCCCCCC(=O)N(C)CC(=O)O	inactive	–
Brc1ccccn1	inactive	–
CCC(Cc1c(I)cc(I)c(N)c1I)C(=O)O (stereo unspecified)	inactive	–
CCCCCCCCCc1ccc(OCCO)cc1	inactive	–
CCc1ccc(C)nc1	inactive	–
CCCCC(CC)COC(=O)c1ccc(N(C)C)cc1 (stereo unspecified)	inactive	–
CCOC(=O)C1CC(=O)C(=C(O)C2CC2)C(=O)C1 (stereo unspecified)	inactive	–
C[C@]12CC[C@H]3C(=CCc4cc(O)ccc43)[C@@H]1CCC2=O	inactive	–
